The labels stand for the following.
B1: AUUCACC (DNA:RNA)
RNA: GGGAGACCGGAAUUCAGAUUGUCCAUUCACCUUAAAUCCCGUCGUAGCCACCA
DNA 1: CAATCTGAATTCCGGTCTCCC
DNA 2: TGGTGGCTACGACGGGATT
B2: GAGUUGU (DNA:RNA)
RNA: GGGAGACCGGAAUUCAGAUUGUCCGAGUUGUUUAAAUCCCGUCGUAGCCACCA
DNA 1: CAATCTGAATTCCGGTCTCCC
DNA 2: TGGTGGCTACGACGGGATT
B3: CAACGAU (DNA:RNA)
RNA: B2 RNA with G25C, G27A, U28C, U29G, G30A
DNA 1: CAATCTGAATTCCGGTCTCCC
DNA 2: TGGTGGCTACGACGGGATT
B4: AACCAAC (DNA:RNA)
RNA: B1 RNA with U26A, U27C, C30A
DNA 1: CAATCTGAATTCCGGTCTCCC
DNA 2: TGGTGGCTACGACGGGATT
B5: GAAACCA (DNA:RNA)
RNA: B2 RNA with G27A, U28A, U29C, G30C, U31A
DNA 1: CAATCTGAATTCCGGTCTCCC
DNA 2: TGGTGGCTACGACGGGATT
B6: UUUAAUU (DNA:RNA)
RNA: B1 RNA with A25U, C28A, C30U, C31U
DNA 1: CAATCTGAATTCCGGTCTCCC
DNA 2: TGGTGGCTACGACGGGATT
B7: CUGAUGU (DNA:RNA)
RNA: B2 RNA with G25C, A26U, U28A
DNA 1: CAATCTGAATTCCGGTCTCCC
DNA 2: TGGTGGCTACGACGGGATT
B8: GUGCAUG (DNA:RNA)
RNA: B1 RNA with A25G, U27G, C30U, C31G
DNA 1: CAATCTGAATTCCGGTCTCCC
DNA 2: TGGTGGCTACGACGGGATT
B9: UUGCAUG (DNA:RNA)
RNA: B1 RNA with A25U, U27G, C30U, C31G
DNA 1: CAATCTGAATTCCGGTCTCCC
DNA 2: TGGTGGCTACGACGGGATT
B10: GUGCAUA (DNA:RNA)
RNA: B1 RNA with A25G, U27G, C30U, C31A
DNA 1: CAATCTGAATTCCGGTCTCCC
DNA 2: TGGTGGCTACGACGGGATT
B11: GUGCAAG (DNA:RNA)
RNA: B1 RNA with A25G, U27G, C30A, C31G
DNA 1: CAATCTGAATTCCGGTCTCCC
DNA 2: TGGTGGCTACGACGGGATT
B12: GUGCAUC (DNA:RNA)
RNA: B1 RNA with A25G, U27G, C30U
DNA 1: CAATCTGAATTCCGGTCTCCC
DNA 2: TGGTGGCTACGACGGGATT
B13: UUGCAAG (DNA:RNA)
RNA: B1 RNA with A25U, U27G, C30A, C31G
DNA 1: CAATCTGAATTCCGGTCTCCC
DNA 2: TGGTGGCTACGACGGGATT
B14: UUGCAUC (DNA:RNA)
RNA: B1 RNA with A25U, U27G, C30U
DNA 1: CAATCTGAATTCCGGTCTCCC
DNA 2: TGGTGGCTACGACGGGATT
B15: UUGCAAA (DNA:RNA)
RNA: B1 RNA with A25U, U27G, C30A, C31A
DNA 1: CAATCTGAATTCCGGTCTCCC
DNA 2: TGGTGGCTACGACGGGATT
B16: UUGCAUA (DNA:RNA)
RNA: B1 RNA with A25U, U27G, C30U, C31A
DNA 1: CAATCTGAATTCCGGTCTCCC
DNA 2: TGGTGGCTACGACGGGATT
B17: CCUGUAG (DNA:RNA)
RNA: B1 RNA with A25C, U26C, C28G, A29U, C30A, C31G
DNA 1: CAATCTGAATTCCGGTCTCCC
DNA 2: TGGTGGCTACGACGGGATT
B18: UCGAGAU (DNA:RNA)
RNA: B2 RNA with G25U, A26C, U28A, U29G, G30A
DNA 1: CAATCTGAATTCCGGTCTCCC
DNA 2: TGGTGGCTACGACGGGATT
B19: CUGCACC (DNA:RNA)
RNA: B1 RNA with A25C, U27G
DNA 1: CAATCTGAATTCCGGTCTCCC
DNA 2: TGGTGGCTACGACGGGATT
B20: UGCACCC (DNA:RNA)
RNA: B1 RNA with A25U, U26G, U27C, C28A, A29C
DNA 1: CAATCTGAATTCCGGTCTCCC
DNA 2: TGGTGGCTACGACGGGATT
B21: UGCACGU (DNA:RNA)
RNA: B2 RNA with G25U, A26G, G27C, U28A, U29C
DNA 1: CAATCTGAATTCCGGTCTCCC
DNA 2: TGGTGGCTACGACGGGATT
B22: UGCACCG (DNA:RNA)
RNA: B1 RNA with A25U, U26G, U27C, C28A, A29C, C31G
DNA 1: CAATCTGAATTCCGGTCTCCC
DNA 2: TGGTGGCTACGACGGGATT
B23: UGCCACG (DNA:RNA)
RNA: B1 RNA with A25U, U26G, U27C, C31G
DNA 1: CAATCTGAATTCCGGTCTCCC
DNA 2: TGGTGGCTACGACGGGATT
B24: CUGCACG (DNA:RNA)
RNA: B1 RNA with A25C, U27G, C31G
DNA 1: CAATCTGAATTCCGGTCTCCC
DNA 2: TGGTGGCTACGACGGGATT

Numbering of substitutions follows the chain as printed; changes in the protein carry UniProt numbers. Over roughly 16,000 sequences, “ka relative to ugcaugu” has its median near 0.0091; the highest 2% begin near 0.032. The list comes from a sample in which the highest values are over-represented; it also holds similar and randomly drawn sequences.

For this assay, the target named is T1, RBFOX1 RRM (Homo sapiens, UniProt Q9NWB1 109-208).
T1 sequence: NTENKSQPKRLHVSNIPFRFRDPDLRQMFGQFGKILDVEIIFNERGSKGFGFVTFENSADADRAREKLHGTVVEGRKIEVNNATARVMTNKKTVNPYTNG
Briefly: EMSA; HiTS-Eq, 1 nM pool, 10 min; buffer printed only for the single-RNA assays: 10 mM Tris pH 7.5, 150 mM NaCl, 3.4 mM EDTA, 0.001% NP-40, 30 C. The settings on record: tags: His6 N-terminal (pET28a); label: 5' 32P. In outline:
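Purified wild-type or mutant RbFox RRM at increasing concentrations was equilibrated with 1 nM of 5′-radiolabelled RNA carrying 7 randomized nucleotides for 10 min in 50 µL. Unbound RNA was separated by 8% native PAGE and sequenced. Relative association constants came from read-count changes of each RNA species compared with the control reaction, normalised to the cognate motif.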
Take B1: the binding signal was 0.00129 KA relative to UGCAUGU.
In the case of B2 it was 0.0179 KA relative to UGCAUGU.
B3: the binding signal was 0.00177 KA relative to UGCAUGU.
On to B4, for which the binding signal was 0.000641 KA relative to UGCAUGU.
Then B5, with 0.00223 KA relative to UGCAUGU; and B6, with 0.00658 KA relative to UGCAUGU.
In the case of B7 it was 0.0201 KA relative to UGCAUGU; in that of B8, 1 KA relative to UGCAUGU; in that of B9, 1 KA relative to UGCAUGU.
Then B10, with 0.0221 KA relative to UGCAUGU; and B11, with 0.0274 KA relative to UGCAUGU; and B12, with 0.0315 KA relative to UGCAUGU.
Regarding B13, the binding signal was 0.0333 KA relative to UGCAUGU.
Then B14, with 0.022 KA relative to UGCAUGU; and B15, with 0.0109 KA relative to UGCAUGU; and B16, with 0.0139 KA relative to UGCAUGU.
In the case of B17, the binding signal was 0.00969 KA relative to UGCAUGU.
Then B18, with 0.00776 KA relative to UGCAUGU; and B19, with 0.0128 KA relative to UGCAUGU.
Then B20, with 0.0142 KA relative to UGCAUGU; and B21, with 0.514 KA relative to UGCAUGU.
Turning to B22, the binding signal was 0.0145 KA relative to UGCAUGU.
In the case of B23 it was 0.0198 KA relative to UGCAUGU; in that of B24, 0.616 KA relative to UGCAUGU.
